FBW7 act – human FBW7 E3 ligase activation, primary screen. 0.13% of 650,000 active. normalized activity (activation), % at 26.1 µM. AlphaScreen FBW7–phospho-cyclin E peptide binding, activator screen. Q969H0; in the data active = normalized activity above about 1.9%;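 note: purified mutant Fbw7 with reduced substrate affinity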
GPR151 activ – activates the human receptor GPR151; Q8TDV0; 1% of 650,000 active; activation, % at 11.2 µM; PathHunter beta-arrestin GPR151 cells, luminescence; in the data active = activation above about 4.9%;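 note: 0% = median of compound wells and 100% = cells with positive control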
MITF inh – blocks human microphthalmia-associated transcription factor. O75030. AlphaScreen MITF homodimerization, bead proximity signal. inhibition, % at 2.6 µM. 0.91% of 650,000 active; in the data active = inhibition above about 50%;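 note: 0% = vehicle wells with protein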
Target sequence (O75030 whole entry, looked up): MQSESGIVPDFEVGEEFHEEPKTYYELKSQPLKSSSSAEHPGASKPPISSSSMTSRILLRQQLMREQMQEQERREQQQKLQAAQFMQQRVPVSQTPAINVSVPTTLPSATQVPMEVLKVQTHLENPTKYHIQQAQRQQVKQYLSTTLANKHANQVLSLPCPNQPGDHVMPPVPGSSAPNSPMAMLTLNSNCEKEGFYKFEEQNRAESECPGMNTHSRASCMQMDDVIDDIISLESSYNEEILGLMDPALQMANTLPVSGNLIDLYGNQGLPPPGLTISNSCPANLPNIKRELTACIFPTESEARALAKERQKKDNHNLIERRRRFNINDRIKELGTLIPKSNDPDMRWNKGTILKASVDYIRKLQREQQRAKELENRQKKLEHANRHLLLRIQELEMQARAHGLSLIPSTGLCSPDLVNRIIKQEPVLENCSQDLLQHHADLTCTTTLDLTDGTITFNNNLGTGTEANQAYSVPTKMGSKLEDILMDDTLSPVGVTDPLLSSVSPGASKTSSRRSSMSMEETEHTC
TEAD-YAP block – TEAD-YAP interaction inhibition; HEK-TIYL cells, TEAD-Gal4/YAP UAS-luciferase luminescence; inhibition, % at 9.12 µM; 1.4% of 640,000 active; in the data active = inhibition above about 32%;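 note: 0% = median of test compound wells and 100% = reference inhibitor wells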
* hit, by the source's call. Only some compounds are listed: those with a hit (about 3.5% of all), similar ones and a draw of the others.

SMILES	FBW7 act	GPR151 activ	MITF inh	TEAD-YAP block
COc1ccc(NCC(O)Cn2c3ccccc3c3ccccc32)cc1 (stereo unspecified)	-0.1	-0.6	12.9	51.4*
COc1ccc(C2/C(=C(/O)c3ccc(F)cc3)C(=O)C(=O)N2CCCCCC(=O)O)c(OC)c1 (stereo unspecified)	-0.2	1.5	-9.5	-9.8
CCN1CCN(CCCNC(=O)CCCNC(=O)Cn2cnc3sc4c(c3c2=O)CCCC4)CC1	0.4	-0.6	17.4	5.7
COc1cccc(OC)c1C(=O)Nc1ccc(I)cc1F	0.0	0.1	2.1	-5.2
CN1CCN(C(c2ccncc2)c2ccc3cccnc3c2O)CC1 (stereo unspecified)	-0.2	1.6	70.2*	18.5
O=C(NCc1ccccc1)C1CCN(c2ccc(Nc3ccc(-n4ccnc4)cc3)nn2)CC1	-0.1	-1.9	10.6	2.0
O=C(Cn1cnc([N+](=O)[O-])c1[N+](=O)[O-])Nc1ccc(Cl)cc1	-0.1	0.2	2.4	87.0*
Oc1cccc(Nc2nc(-c3cccnc3)cs2)c1	-0.2	-2.1	9.1	44.8*
O=C(c1nc2ccccn2c1CN1CCCC(CN2CCCC2)C1)N1CCOCC1 (stereo unspecified)	0.0	1.8	11.3	4.1
CCCNC(=O)c1cc(S(=O)(=O)N2CCc3ccccc32)cn1C	0.0	3.0	-6.5	32.2*
Clc1cncc(Cl)c1N1CCN(c2ccc(-c3cccnc3)cn2)CC1	-0.4	0.0	16.0	50.3*
COc1ccc(S(=O)(=O)/N=C2/C(C)=CC(=O)C(S(=O)(=O)c3ccccc3)=C2C)cc1	0.2	-1.1	16.2	0.7
CCOc1ccc(NC(=O)c2sc3nc(C)nc(N4CCCCC4)c3c2C)cc1	-0.1	2.4	-11.4	0.7
CCOC(=O)c1sc2nc(SCc3ccccc3C)n(CC3CCCO3)c(=O)c2c1C (stereo unspecified)	-0.2	0.4	-4.5	-11.8
COCCn1c(=S)[nH]c2cc(C(=O)NC(C)C)ccc2c1=O	-0.1	1.7	4.9	-4.3
Cc1[nH]c2ccccc2c1C(=O)CCl	2.3*	-1.5	17.8	4.6
Cc1ccc(C(=O)Nc2ccc(C(=O)N3CCCCC3)cc2)cc1	3.4*	-2.2	11.6	-17.6
COC(=O)c1ccc2c(c1)N(C)C(=O)/C(=C/c1ccccc1C)S2	-0.1	1.5	2.0	1.4
COc1ccccc1C(NC(=O)C(C)C)c1ccc2cccnc2c1O (stereo unspecified)	-2.1	-1.3	22.8	72.8*
O=C1CCCN1CCCNc1nc(Nc2ccc(N3CCOCC3)cc2)c2ncn(-c3ccsc3)c2n1	-0.1	0.0	18.7	47.1*
Cn1c(N)c(C(=S)NC(=O)c2ccc(C(C)(C)C)cc2)c(=O)n(C)c1=O	0.5	0.7	7.5	3.0
CC(C)n1nccc1-c1nnc(NC(=O)c2ccc(Cl)cc2Cl)o1	0.0	-0.9	2.7	11.9
COc1cc(Nc2nc(Nc3cc(OC)c(OC)c(OC)c3)c3ncn(-c4ccsc4)c3n2)cc(OC)c1OC	0.2	2.6	1.7	50.5*
CCC(C)Nc1c(-c2ccc(C)c(C)c2)c(=O)c1=O (stereo unspecified)	-0.2	0.4	-2.5	52.2*
CCOC(=O)C1=C(C)NC2=C(C(=O)c3ccccc32)C1c1cc(OC)c(OC)c(OC)c1 (stereo unspecified)	-0.4	0.1	6.5	52.7*
SMILES	FBW7 act	GPR151 activ	MITF inh	TEAD-YAP block
CCC(C)Oc1ccccc1C1CC(=O)NC2=C1C(=O)CCC2 (stereo unspecified)	0.1	-1.0	5.4	38.2*
Cc1ccc(CC(=O)N2CC(=O)Nc3ccccc32)c(C)c1	-0.2	-1.3	-11.7	34.2*
C=CCn1c(=NC(=O)c2ccccc2[N+](=O)[O-])sc2cc(NC(C)=O)ccc21	0.0	0.4	4.1	48.5*
CCOc1ccccc1-n1c(=S)sc2c(=O)n(-c3ccccc3)c(SCC(=O)NCC3CCCO3)nc21 (stereo unspecified)	0.2	-0.7	14.4	1.4
Cc1ccnc(NC(=O)c2ccc(N3CCCCS3(=O)=O)cc2)c1	-0.3	-8.5	0.8	88.1*
CCCOCCOC(=O)c1[nH]c2c(c1C)C(=O)CC(c1ccc(OC)c(OC)c1)C2 (stereo unspecified)	-0.1	0.3	-5.4	6.7
CN1C(C(=O)c2ccccc2)=C(N)c2ccccc2S1(=O)=O	-0.2	-1.0	-2.6	12.8
CC(=O)Nc1ccc(NC(=O)Cn2c(C)c3cnn(-c4ccccc4)c(=O)c3c2C)cc1	0.0	-0.4	6.0	6.9
COc1cccc(N2CC(C(=O)Nc3cccc(C(F)(F)F)c3)CC2=O)c1 (stereo unspecified)	0.4	3.0	12.5	0.2
O=C(O)c1n[nH]nc1-c1ccccc1O	-0.1	-1.0	4.4	0.4
Cc1nc2sccn2c(=O)c1S(=O)(=O)Nc1ccc(F)cc1	-0.2	0.9	-1.3	1.1
COCCN(CC(=O)NC1CCCCC1)C(=O)/C=C/C(=O)c1ccc(OC)cc1O	0.0	1.9	-1.8	49.5*
CCc1ccc(-c2nc(CSCC(=O)N3CCN(c4ccccn4)CC3)c(C)o2)cc1	-0.6	0.0	3.4	35.1*

Compound activity: PubChem BioAssay, The Scripps Research Institute Molecular Screening Center
